# rCAG binder: binders of r(CAG) RNA repeats, primary screen, biochemical, fluorescence | r(CAG) RNA repeat, TO-PRO-1 dye displacement fluorescence | inhibition, % at 3 µM | 370,000 tested, 1.3% active | AID 651821, 2012;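 active = inhibition above the plate cutoff, the mean of all test compounds on that plate plus 3 SD, cut at about 35% in these data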;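 note: 0% = DMSO alone and 100% = 100 µM mitoxantrone as full dye displacement; higher means more dye released from RNA so lower well fluorescence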
# Myeloid diff MLP: induction of myeloid progenitor differentiation, primary screen, cell-based, flow cytometry, MLPCN library | calls only at 10 µM | 360,000 tested, 1% active | ER-HoxA9 myeloid progenitors, lysozyme-GFP differentiation;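 active = normalized GFP-positive differentiation at or above the plate's own cutoff, the solvent-only control mean plus 3 SD; inconclusive = no clear call, values can overlap the other calls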;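 note: cells exposed to compound for four days before flow analysis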
# GRIN3A LBD mod: binders of NR3A ligand-binding domain, primary screen, biophysical, differential scanning fluorimetry, uHTS. Glutamate receptor ionotropic, NMDA 3A (GRIN3A) ligand-binding domain. NR3A LBD differential scanning fluorimetry, Tm shift; 0% = protein alone, 100% = glycine-bound protein. Tm shift relative to glycine control, % at 25 µM. 340,000 tested, 2.5% active;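 active = melting temperature shift of at least 10% of the positive control shift, at one fixed dose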
# FAS-TE inh: FAS thioesterase domain inhibitors, primary screen, biochemical, fluorescence intensity, uHTS. 360,000 tested, 0.67% active. recombinant FAS-TE, OMFH fluorogenic substrate, fluorescence endpoint. Fatty acid synthase (Homo sapiens), P49327. AID 602261, 2012. inhibition, % at 15 µM;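 active = compounds whose normalised, plate-corrected inhibition of enzyme fluorescence in the single-dose primary screen is 50% or more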;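 note: 0% = DMSO with enzyme and 100% = substrate without enzyme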
# MPTP inh: mitochondrial permeability transition pore inhibitors, primary screen, biochemical, isolated mouse mitochondria, absorbance; Ca2+ swelling absorbance, 30 min; inhibition, % at 10 µM; 360,000 tested, 1.4% active; AID 602449, 2012;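 active = inhibition of 50% or more, scaled per plate between neutral and stimulator controls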;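 note: 0% = DMSO wells given calcium and 100% = 1 mM EGTA wells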
# MPTP counter: fluorescence retest of MPTP screen hits in isolated mitochondria, single concentration; AID 624504, 2012; shares compounds with MPTP inh; membrane potential, Rhodamine 123 fluorescence; inhibition, % at 10 µM; 5,000 tested, 78% active; in the data active = inhibition above about 22%;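 note: 0% = DMSO vehicle and 100% = positive control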
# MPTP swell DR: mitochondrial permeability transition pore inhibitors, dose response, biochemical, absorbance, uHTS hits; IC50, µM; shares compounds with MPTP inh; AID 651561, 2012; 780 tested, 58% active; isolated mitochondria swelling; in the data active = IC50 below about 20 µM
# MPTP counter DR: fluorescent counter-screen in isolated mitochondria, dose response, counter-screen for MPTP inhibitor project, biochemical, fluorescence, uHTS hits. AID 651564, 2012. shares compounds with MPTP inh. IC50, µM. 780 tested, 49% active. isolated mitochondria counterscreen, fluorescence read-out; in the data active = IC50 below about 80 µM
# * marks the source's active call; other numbers are inactive results; i = inactive; u = inconclusive; x = no result given; ! = not confirmed by another sample. The list is not random: actives were taken first. Their share in the collection is about 5.7%.
SMILES,rCAG binder,Myeloid diff MLP,GRIN3A LBD mod,FAS-TE inh,MPTP inh,MPTP counter,others
C=CCN1C(=O)[C@@H](CC(=O)NCc2ccccc2)[C@]2(C(=O)OC)CCCCC=C12,3,x,x,x,x,x,
CCOC(=O)C1(C)NC(c2cccs2)C2C(=O)N(c3ccc(C)cc3)C(=O)C21 (centres undefined),-4,i,-2,0,0,x,
CN1CCC(=C2c3ccccc3Sc3ccccc32)CC1,-2,i,0,7,92*,-9,MPTP swell DR=7.3*;MPTP counter DR=>80
CCC1=NN(C(=O)c2ccc(Br)cc2)C(O)(c2ccccc2)C1 (centres undefined),3,i,-12,13,61*,75*,
c1csc(CCNc2ncnc3sc4c(c23)CCC4)c1,6,i,0,21,102*,102*,
CN(/N=C/c1cc([N+](=O)[O-])ccc1O)c1ccccc1,6,i,-6,-7,57*,66*,
Cc1cc(/C=N/n2c(COc3ccccc3C)nc3ccccc3c2=O)c(O)c([N+](=O)[O-])c1,8,u,9,48,70*,39*,
CCc1cc(Cl)c(OC)c(C(=O)NC[C@@H]2CCCN2CC)c1O,-1,i,1,4,78*!,-6,MPTP swell DR=9*;MPTP counter DR=>80
C/C(=N\N=C(N)N)c1cccc(Cl)c1,1,i,-3,-7,55*,6,MPTP swell DR=16*;MPTP counter DR=68*
COC(=O)CSc1nc(SC)nc2c1sc1nc(-c3ccco3)c3c(c12)CC(C)(C)OC3,-1,i,1,-7,-1,x,
FC(F)Oc1ccc(NC(=S)Nn2cnnc2)cc1,0,i,7,-10,1,x,
COc1ccccc1NC(=O)OC1CC2CC1[C@H]1CCCCN1[C@H]2Cc1ccccc1 (some centres undefined),3,x,x,x,x,x,
CC(C)=C(C#N)c1nc2ccccc2s1,7,i,0,3,0,x,
Cc1ccc(NC(=O)CC(O)(C(F)(F)F)C(F)(F)F)c(Br)c1,0,i,-2,5,53*,79*,
CSc1cccc(NC(=O)Nc2ccccc2)c1,3,i,10,0,88*,110*,
Oc1ccccc1-c1n[nH]c(-c2ccccc2O)n1,13,u,23*,5,87*,84*,
N#Cc1ccc(NC(=O)OC2CC3CC2[C@H]2CCCCN2C3)cc1 (some centres undefined),10,x,x,x,x,x,
Cc1cccc(CC(Cc2nc3ccccc3[nH]2)c2nc3ccccc3[nH]2)c1 (centres undefined),3,i,-3,14,89*,110*,
COc1ccc(-n2c(SCC(=O)Nc3ccc(Oc4ccccc4)cc3)nnc2-c2ccco2)cc1,10,x,x,x,x,x,
COc1cccc(NC(=S)Nc2ccc(Br)cc2Cl)c1,2,i,-12,8,56*,69*,
CC1CC1C(=O)N1CCN(S(=O)(=O)c2cc(C(F)(F)F)cc(C(F)(F)F)c2)CC1 (centres undefined),10,i,2,1,101*,102*,
COC(=O)C[C@@H]1C[C@@H]2c3cc(NC(=O)Cc4ccncc4)ccc3O[C@@H]2[C@@H](CO)O1,9,i,x,-10,-1,x,

# Assay outcomes from PubChem.
